From PubChem BioAssay (NCATS)
Results filed as inconclusive are left out. Active and inactive are the calls of the source. Calls follow the shape of the dose curve; as a rule, active = well fitted curve in the direction sought with a large enough effect; inconclusive = small, poorly fitted or top-dose-only effect, or another doubt; inactive = no such curve, though single readings can be large; an effect the other way counts as inactive or inconclusive.

How the values were obtained:
[1] = biological target: Rap guanine nucleotide exchange factor 3 (Homo sapiens) (UniProt O95398); assay: Confirmatory qHTS for agonist of cAMP-regulated guanine nucleotide exchange factor 3 (EPAC1) (AID 1645881);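 also: EPAC1 catalysed release of BODIPY-GDP from Rap1B seen as fluorescence loss; 100% = effect of cAMP agonist control; nearly all actives have a fitted effect of over 75% in size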
Rap guanine nucleotide exchange factor 3 (Homo sapiens), sequence (O95398 whole entry, looked up): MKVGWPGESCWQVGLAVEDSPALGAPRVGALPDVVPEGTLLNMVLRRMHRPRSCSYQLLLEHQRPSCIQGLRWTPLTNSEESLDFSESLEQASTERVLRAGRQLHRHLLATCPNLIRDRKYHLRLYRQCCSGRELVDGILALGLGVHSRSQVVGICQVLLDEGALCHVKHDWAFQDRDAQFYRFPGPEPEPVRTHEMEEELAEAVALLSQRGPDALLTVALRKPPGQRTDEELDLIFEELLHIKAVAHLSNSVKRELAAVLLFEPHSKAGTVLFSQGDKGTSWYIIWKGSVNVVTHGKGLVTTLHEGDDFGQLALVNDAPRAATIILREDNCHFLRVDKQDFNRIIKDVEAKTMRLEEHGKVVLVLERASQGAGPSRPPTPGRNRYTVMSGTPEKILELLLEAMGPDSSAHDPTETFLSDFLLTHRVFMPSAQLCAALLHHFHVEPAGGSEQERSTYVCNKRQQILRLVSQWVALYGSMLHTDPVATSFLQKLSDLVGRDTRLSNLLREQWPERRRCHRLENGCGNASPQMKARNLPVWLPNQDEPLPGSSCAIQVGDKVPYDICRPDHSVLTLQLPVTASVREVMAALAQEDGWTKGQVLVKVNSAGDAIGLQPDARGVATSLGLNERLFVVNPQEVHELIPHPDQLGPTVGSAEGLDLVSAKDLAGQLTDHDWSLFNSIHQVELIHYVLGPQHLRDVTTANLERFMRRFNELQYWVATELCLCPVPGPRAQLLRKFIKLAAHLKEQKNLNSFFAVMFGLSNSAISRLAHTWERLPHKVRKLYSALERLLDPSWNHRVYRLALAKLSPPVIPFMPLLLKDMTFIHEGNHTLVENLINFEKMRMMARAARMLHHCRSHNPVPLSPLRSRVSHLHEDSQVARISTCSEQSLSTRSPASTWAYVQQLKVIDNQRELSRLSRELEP

[2] = biological target: Rap guanine nucleotide exchange factor 4 (Homo sapiens) (UniProt Q8WZA2); assay: Confirmatory qHTS for agonist of cAMP-regulated guanine nucleotide exchange factor 4 (EPAC2) (AID 1645884);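 also: nucleotide exchange releases bodipy-GDP from Rap1 and this lowers its fluorescence; % is scaled to controls: 0 for no effect and ±100 for the full control effect; nearly all actives have a fitted effect of over 65% in size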
Rap guanine nucleotide exchange factor 4 (Homo sapiens), sequence (Q8WZA2 whole entry, looked up): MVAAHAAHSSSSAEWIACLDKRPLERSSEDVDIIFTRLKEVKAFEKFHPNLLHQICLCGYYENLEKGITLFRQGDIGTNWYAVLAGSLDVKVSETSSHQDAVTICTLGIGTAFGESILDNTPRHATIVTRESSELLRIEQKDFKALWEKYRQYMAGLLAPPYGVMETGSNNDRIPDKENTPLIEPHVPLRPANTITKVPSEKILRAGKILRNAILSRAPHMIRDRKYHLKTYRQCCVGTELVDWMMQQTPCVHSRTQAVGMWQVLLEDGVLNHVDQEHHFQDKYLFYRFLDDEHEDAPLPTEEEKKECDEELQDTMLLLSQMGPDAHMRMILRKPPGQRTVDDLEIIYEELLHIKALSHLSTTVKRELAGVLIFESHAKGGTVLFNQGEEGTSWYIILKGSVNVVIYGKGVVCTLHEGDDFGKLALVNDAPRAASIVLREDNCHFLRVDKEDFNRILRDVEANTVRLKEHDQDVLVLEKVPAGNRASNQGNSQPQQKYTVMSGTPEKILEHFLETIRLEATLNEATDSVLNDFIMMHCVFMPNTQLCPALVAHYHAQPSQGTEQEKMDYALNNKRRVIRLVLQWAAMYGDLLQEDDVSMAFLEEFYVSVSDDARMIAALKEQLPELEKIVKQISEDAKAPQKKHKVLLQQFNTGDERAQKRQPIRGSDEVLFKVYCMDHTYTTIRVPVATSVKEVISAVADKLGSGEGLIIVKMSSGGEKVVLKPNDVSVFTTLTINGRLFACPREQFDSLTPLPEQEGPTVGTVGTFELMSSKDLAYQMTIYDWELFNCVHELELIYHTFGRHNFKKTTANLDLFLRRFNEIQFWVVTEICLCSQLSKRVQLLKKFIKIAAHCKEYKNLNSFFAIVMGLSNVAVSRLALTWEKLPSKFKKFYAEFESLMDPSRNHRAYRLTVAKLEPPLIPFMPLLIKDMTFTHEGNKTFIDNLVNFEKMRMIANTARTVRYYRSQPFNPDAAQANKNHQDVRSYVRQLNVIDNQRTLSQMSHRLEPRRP

[3] = biological target: Rap guanine nucleotide exchange factor 3 (Homo sapiens) (UniProt O95398); assay: Counterscreen qHTS for antagonist of cAMP-regulated guanine nucleotide exchange factor 3 (EPAC1) (AID 1645888);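 also: fluorescence loss as bound BODIPY-GDP is released from Rap1B; % of control where 0% means no effect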
Outline: (§1)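 Measured: fluorescence of BODIPY-GDP bound to Rap1B, which falls as exchange proceeds. Conditions include 50 uM competing GDP, 5 and 30 min reads, and a later cAMP challenge for antagonist detection.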

[4] = biological target: Rap guanine nucleotide exchange factor 3 (Homo sapiens) (UniProt O95398); assay: Counterscreen qHTS for agonist of cAMP-regulated guanine nucleotide exchange factor 3 (EPAC1) (AID 1645889); also: % of control where 0% means no effect; nearly all actives have a fitted effect of over 40% in size
Outline: as §1

[5] = biological target: Rap guanine nucleotide exchange factor 4 (Homo sapiens) (UniProt Q8WZA2); assay: Confirmatory qHTS for antagonist of cAMP-regulated guanine nucleotide exchange factor 4 (EPAC2) (AID 1645885); also: nearly all actives have a fitted effect of over 25% in size; as to activity change, negative = inhibition: % is scaled to controls: 0 for no effect and ±100 for the full control effect

O=C1NCN(c2ccccc2)C12CCN(C(c1cc3ccccc3o1)c1nnnn1C1CCCCC1)CC2 (stereo not drawn)
inactive: Potency [1] | Potency [2] | outcome [3]

CCOC(=O)[C@]12Cc3cc(OC)ccc3[C@H]1N(C1CCCCC1)C(=O)c1ccccc12
inactive: Potency [1] | Potency [2] | Potency [4]

O=C1NC(=O)N(Cc2ccc(F)cc2)C(=O)/C1=C\c1ccoc1
inactive: Potency [1] | Potency [5]

Cc1cccc(CN2C(=O)CN=C(c3ccccc3)c3cc(Cl)ccc32)c1
inactive: Potency [2] | outcome [5] inactive [at 12.7 µM] | outcome [3]

COc1ccc(-n2nnnc2C(c2cccs2)N2CCC(n3c(=O)[nH]c4ccccc43)CC2)cc1 (stereo not drawn)
inactive: Potency [1] | Potency [5] | outcome [3]

O=C1NC(=O)N(Cc2ccccc2)C(=O)/C1=C\c1ccco1
inactive: Potency [1] | activation [2] 4.68% [at 17.1 µM, percent relative to cAMP agonist control] | activity change, negative = inhibition [5] 4.49% [at 12.7 µM] | activation [4] 12.3% [at 30.8 µM]
